Data from PubChem BioAssay AID1159580 (chemical genetic matrix, 2015).
Values joined by “and” are separate entries in the source; they are usually repeats but may differ in a detail not shown here. Identical values can stand only once. Out of some 5,500 compounds screened, about 2,000 (36%) were called active. Another 18% or so got no clear call; they are omitted. The list shows a part of the results. Values without a mark were called inactive. No stated cut-off is given here; in the data, active means normalized growth mostly below about 0.91 (no sharp cut-off); inconclusive means no clear call, values can overlap the other calls; inactive means mostly above about 0.92.

Assay: chemical genetic growth profiling, strain panel (AID 1159580);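 further: tested at 20 µM; growth read once vehicle control cultures reached saturation at 30 °C; 1 = growth at the plate median or of vehicle wells; lower values mean less growth of the strain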
Conditions: S. cerevisiae deletion strains, growth OD

## COc1cc2ccc(=O)oc2c2ccoc12
Locus YAL021C, strain ccr4, active compounds read low
  normalized growth: 0.941
Locus YAL026C, strain drs2, active compounds read low
  normalized growth: 0.859 (active)
Locus YAL030W, strain snc1, active compounds read low
  normalized growth: 0.982
Locus YBL061C, strain skt5, active compounds read low
  normalized growth: 0.999
Locus YBR009C, strain hhf1, active compounds read low
  normalized growth: 0.777 (active)
Locus YBR021W, strain FUR4, active compounds read low
  normalized growth: 1.04
Locus YBR023C, strain chs3, active compounds read low
  normalized growth: 0.932
Locus YBR171W, strain sec66, active compounds read low
  normalized growth: 0.984
Locus YBR229C, strain ROT2, active compounds read low
  normalized growth: 0.998
Locus YBR231C, strain swc5, active compounds read low
  normalized growth: 0.733 (active)
Locus YBR279W, strain paf1, active compounds read low
  normalized growth: 0.99
Locus YCL011C, strain gbp2, active compounds read low
  normalized growth: 0.823 (active)
Locus YCL016C, strain dcc1, active compounds read low
  normalized growth: 0.828 (active)
Locus YCL029C, strain bik1, active compounds read low
  normalized growth: 0.982
Locus YCL069W, strain vba3, active compounds read low
  normalized growth: 0.915 (active)
Locus YCR088W, strain abp1, active compounds read low
  normalized growth: 1.01
Locus YDL005C, strain med2, active compounds read low
  normalized growth: 0.994
Locus YDL035C, strain GPR1, active compounds read low
  normalized growth: 0.971
Locus YDL040C, strain nat1, active compounds read low
  normalized growth: 1
Locus YDL074C, strain BRE1, active compounds read low
  normalized growth: 0.85
Locus YDL101C, strain DUN1, active compounds read low
  normalized growth: 0.94
Locus YDL134C, strain PPH21, active compounds read low
  normalized growth: 0.964
Locus YDL185W, strain tfp1, active compounds read low
  normalized growth: 0.937
Locus YDL192W, strain arf1, active compounds read low
  normalized growth: 0.955
Locus YDR001C, strain nth1, active compounds read low
  normalized growth: 0.994
Locus YDR069C, strain doa4, active compounds read low
  normalized growth: 0.905
Locus YDR101C, strain arx1, active compounds read low
  normalized growth: 0.985
Locus YDR137W, strain rgp1, active compounds read low
  normalized growth: 1.03
Locus YDR159W, strain sac3, active compounds read low
  normalized growth: 0.829 (active)
Locus YDR162C, strain NBP2, active compounds read low
  normalized growth: 0.974
Locus YDR195W, strain ref2
  normalized growth: 1.3 [resistant] (active)
Locus YDR297W, strain sur2, active compounds read low
  normalized growth: 0.903 (active)
Locus YDR318W, strain mcm21, active compounds read low
  normalized growth: 0.965
Locus YDR334W, strain swr1, active compounds read low
  normalized growth: 0.772 (active)
Locus YDR335W, strain msn5, active compounds read low
  normalized growth: 0.896 (active)
Locus YDR388W, active compounds read low
  normalized growth: 1
Locus YDR392W, strain spt3, active compounds read low
  normalized growth: 0.665 (active)
Locus YDR502C, strain sam2, active compounds read low
  normalized growth: 0.958
Locus YEL003W, strain gim4, active compounds read low
  normalized growth: 0.818 (active)
Locus YEL037C, strain rad23, active compounds read low
  normalized growth: 0.957
Locus YEL061C, strain CIN8 (second series), active compounds read low
  normalized growth: 0.99
Locus YER015W, strain faa2, active compounds read low
  normalized growth: 0.92 (active)
Locus YER016W, strain bim1, active compounds read low
  normalized growth: 1
Locus YER110C, active compounds read low
  normalized growth: 0.975
Locus YER111C, strain swi4, active compounds read low
  normalized growth: 1
Locus YER155C, strain BEM2 (second series), active compounds read low
  normalized growth: 0.731 (active)
Locus YER155C, strain BEM2, active compounds read low
  normalized growth: 1.02
Locus YER167W, strain BCK2, active compounds read low
  normalized growth: 1.01
Locus YFR010W, strain ubp6, active compounds read low
  normalized growth: 0.915
Locus YGL078C, strain dbp3, active compounds read low
  normalized growth: 0.967
Locus YGL086W, strain mad1, active compounds read low
  normalized growth: 0.969
Locus YGL167C, strain pmr1, active compounds read low
  normalized growth: 0.998
Locus YGL173C, strain kem1, active compounds read low
  normalized growth: 0.862 (active)
Locus YGL227W, strain vid30, active compounds read low
  normalized growth: 0.999
Locus YGL240W, strain doc1, active compounds read low
  normalized growth: 0.692 (active)
Locus YGL248W, strain PDE1, active compounds read low
  normalized growth: 0.952
Locus YGL253W, strain hxk2, active compounds read low
  normalized growth: 0.892 (active)
Locus YGR078C, strain PAC10, active compounds read low
  normalized growth: 0.977
Locus YGR135W, strain pre9, active compounds read low
  normalized growth: 0.893 (active)
Locus YGR252W, strain gcn5, active compounds read low
  normalized growth: 0.76 (active)
Locus YHR013C, strain ard1, active compounds read low
  normalized growth: 0.953
Locus YHR027C, strain rpn1, active compounds read low
  normalized growth: 0.881 (active)
Locus YHR030C, strain SLT2, active compounds read low
  normalized growth: 1 and 0.986
Locus YHR079C, strain IRE1 (second series), active compounds read low
  normalized growth: 0.961
Locus YHR079C, strain IRE1, active compounds read low
  normalized growth: 1.02
Locus YHR094C, strain hxt1, active compounds read low
  normalized growth: 0.996
Locus YHR129C, strain ARP1, active compounds read low
  normalized growth: 1
Locus YHR142W, strain chs7, active compounds read low
  normalized growth: 0.838 (active)
Locus YHR200W, strain rpn10, active compounds read low
  normalized growth: 0.899 (active)
Locus YIL066C, strain RNR3, active compounds read low
  normalized growth: 1
Locus YIL073C, strain SPO22, active compounds read low
  normalized growth: 0.957
Locus YIL125W, strain kgd1, active compounds read low
  normalized growth: 1.01
Locus YIR030C, strain dcg1, active compounds read low
  normalized growth: 0.993
Locus YJL092W, strain hpr5, active compounds read low
  normalized growth: 0.973
Locus YJL095W, strain BCK1 (second series), active compounds read low
  normalized growth: 0.937
Locus YJL095W, strain BCK1, active compounds read low
  normalized growth: 0.906 and 0.992
Locus YJL115W, strain asf1, active compounds read low
  normalized growth: 0.883 (active)
Locus YJL129C, strain trk1, active compounds read low
  normalized growth: 1.14 [resistant] (active)
Locus YJL134W, strain LCB3, active compounds read low
  normalized growth: 1
Locus YJL154C, strain vps35, active compounds read low
  normalized growth: 0.996
Locus YJL164C, strain tpk1, active compounds read low
  normalized growth: 0.902 (active)
Locus YJL166W, strain qcr8, active compounds read low
  normalized growth: 0.826 (active)
Locus YJL168C, strain set2, active compounds read low
  normalized growth: 0.983
Locus YJL187C, strain SWE1 (second series), active compounds read low
  normalized growth: 0.98
Locus YJR043C, strain POL32, active compounds read low
  normalized growth: 0.921
